Our source for the binding signal values is publication PMC7862700, “An all-to-all approach to the identification of sequence-specific readers for epigenetic DNA modifications on cytosine”.

Test in all cases: DAPPL (digital affinity profiling via proximity ligation, sequencing); 10 mM Tris-HCl pH 7.5, 50 mM NaCl, 1 mM DTT, 4% glycerol, room temperature, 30 min; GST-TFs on glutathione beads, 16-mer random dsDNA library, 0.1% formaldehyde crosslink after washing; high values mean tight binding
One experiment addresses T1, FEV (Homo sapiens, UniProt Q99581 1-238).
T1 sequence: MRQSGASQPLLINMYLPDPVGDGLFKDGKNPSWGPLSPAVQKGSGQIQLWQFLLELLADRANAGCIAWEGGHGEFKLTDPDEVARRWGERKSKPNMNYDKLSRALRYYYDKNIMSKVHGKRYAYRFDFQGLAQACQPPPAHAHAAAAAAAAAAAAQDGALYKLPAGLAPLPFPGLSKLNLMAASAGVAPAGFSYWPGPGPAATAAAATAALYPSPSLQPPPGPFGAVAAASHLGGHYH
To be noted: protein: recombinant; tags: N-terminal GST; dsDNA, one strand shown. An outline of the steps:
(§1)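 Binding signal is each hexamer's read frequency for a factor divided by its frequency in the tag-only sample. The factors were GST-fused human transcription factors from yeast, captured on glutathione beads, DNA-barcoded and pooled with that sample. Pools were incubated with 200 nmole of a random double-stranded 16-mer DNA library in Tris/NaCl/DTT/glycerol buffer at room temperature for 30 min, then washed, crosslinked with 0.1% formaldehyde, proximity-ligated with BsaI/T4 ligase (1 h, 37 °C), PCR-amplified and sequenced on an Illumina NextSeq500.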

A further experiment has as its target ETV5 (Homo sapiens, UniProt P41161 1-510). As to conditions: protein: recombinant; tags: N-terminal GST; dsDNA, one strand shown. An outline of the steps:
as §1

For the next experiment, the target named is HSF1 (Homo sapiens, UniProt Q00613 1-529). To be noted: protein: recombinant; tags: N-terminal GST; chain copies: 3; dsDNA, one strand shown. An outline of the steps:
as §1

In another experiment the target is T2, SPIC (Homo sapiens, UniProt Q8N5J4 1-248).
T2 sequence: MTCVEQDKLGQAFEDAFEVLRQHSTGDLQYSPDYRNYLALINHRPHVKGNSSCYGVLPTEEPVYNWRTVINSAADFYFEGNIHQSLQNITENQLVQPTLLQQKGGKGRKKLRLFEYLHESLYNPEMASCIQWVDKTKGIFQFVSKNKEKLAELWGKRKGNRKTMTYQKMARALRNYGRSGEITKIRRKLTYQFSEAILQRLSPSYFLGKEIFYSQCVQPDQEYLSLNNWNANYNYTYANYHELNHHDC
To be noted: protein: recombinant; tags: N-terminal GST; dsDNA, one strand shown. The procedure, abridged:
as §1

The target in a further experiment is ELF4 (Homo sapiens, UniProt Q99607 1-663). To be noted: protein: recombinant; tags: N-terminal GST; dsDNA, one strand shown. The procedure, abridged:
as §1

For a further experiment, the target named is T3, ELK4 (Homo sapiens, UniProt P28324-2 1-405).
T3 sequence: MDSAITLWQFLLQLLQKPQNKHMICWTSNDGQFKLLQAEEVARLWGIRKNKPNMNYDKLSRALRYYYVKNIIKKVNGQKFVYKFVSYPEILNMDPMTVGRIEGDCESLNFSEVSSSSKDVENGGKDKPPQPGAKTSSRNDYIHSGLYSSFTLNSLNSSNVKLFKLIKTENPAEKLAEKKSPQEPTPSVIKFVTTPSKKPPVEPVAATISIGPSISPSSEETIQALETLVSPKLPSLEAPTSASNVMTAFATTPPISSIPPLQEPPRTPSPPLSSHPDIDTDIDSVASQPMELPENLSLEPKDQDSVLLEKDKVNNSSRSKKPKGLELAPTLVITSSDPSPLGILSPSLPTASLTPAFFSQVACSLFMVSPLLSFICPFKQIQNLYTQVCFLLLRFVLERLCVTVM
To be noted: protein: recombinant; tags: N-terminal GST; dsDNA, one strand shown. An outline of the steps: as §1

Another experiment concerns the target T4, ETV2 (Homo sapiens, UniProt O00321 1-342).
T4 sequence: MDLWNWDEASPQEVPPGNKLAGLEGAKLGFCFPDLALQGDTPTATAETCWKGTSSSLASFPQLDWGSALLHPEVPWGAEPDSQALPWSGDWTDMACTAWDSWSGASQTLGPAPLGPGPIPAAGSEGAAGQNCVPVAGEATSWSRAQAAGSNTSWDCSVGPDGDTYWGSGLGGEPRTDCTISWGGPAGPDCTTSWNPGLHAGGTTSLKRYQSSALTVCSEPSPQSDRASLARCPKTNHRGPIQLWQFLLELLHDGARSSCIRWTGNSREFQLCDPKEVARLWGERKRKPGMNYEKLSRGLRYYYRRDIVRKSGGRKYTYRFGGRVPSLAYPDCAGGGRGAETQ
As to conditions: protein: recombinant; tags: N-terminal GST; dsDNA, one strand shown. An outline of the steps: as §1

The next experiment addresses T5, ELF3 (Homo sapiens, UniProt P78545 1-371).
T5 sequence: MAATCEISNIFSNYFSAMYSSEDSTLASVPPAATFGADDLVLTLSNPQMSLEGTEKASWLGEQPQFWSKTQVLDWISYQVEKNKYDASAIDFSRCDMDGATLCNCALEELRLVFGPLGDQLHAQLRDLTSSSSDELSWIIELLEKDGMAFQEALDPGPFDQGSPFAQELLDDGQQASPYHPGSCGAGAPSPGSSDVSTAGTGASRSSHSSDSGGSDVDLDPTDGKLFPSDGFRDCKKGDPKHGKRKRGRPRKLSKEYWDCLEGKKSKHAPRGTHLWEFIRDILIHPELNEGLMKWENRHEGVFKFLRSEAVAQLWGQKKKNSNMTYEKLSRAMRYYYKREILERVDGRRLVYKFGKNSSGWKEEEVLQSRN
To be noted: protein: recombinant; tags: N-terminal GST; dsDNA, one strand shown. An outline of the steps: as §1

The target in another experiment is CRX (Homo sapiens, UniProt O43186 1-299). As to conditions: protein: recombinant; tags: N-terminal GST; dsDNA, one strand shown. An outline of the steps:
as §1

The target in the next experiment is ETV1 (Homo sapiens, UniProt P50549 1-477). As to conditions: protein: recombinant; tags: N-terminal GST; dsDNA, one strand shown. An outline of the steps: as §1
The next experiment deals with T6, ERF (Homo sapiens, UniProt P50548 1-548).
T6 sequence: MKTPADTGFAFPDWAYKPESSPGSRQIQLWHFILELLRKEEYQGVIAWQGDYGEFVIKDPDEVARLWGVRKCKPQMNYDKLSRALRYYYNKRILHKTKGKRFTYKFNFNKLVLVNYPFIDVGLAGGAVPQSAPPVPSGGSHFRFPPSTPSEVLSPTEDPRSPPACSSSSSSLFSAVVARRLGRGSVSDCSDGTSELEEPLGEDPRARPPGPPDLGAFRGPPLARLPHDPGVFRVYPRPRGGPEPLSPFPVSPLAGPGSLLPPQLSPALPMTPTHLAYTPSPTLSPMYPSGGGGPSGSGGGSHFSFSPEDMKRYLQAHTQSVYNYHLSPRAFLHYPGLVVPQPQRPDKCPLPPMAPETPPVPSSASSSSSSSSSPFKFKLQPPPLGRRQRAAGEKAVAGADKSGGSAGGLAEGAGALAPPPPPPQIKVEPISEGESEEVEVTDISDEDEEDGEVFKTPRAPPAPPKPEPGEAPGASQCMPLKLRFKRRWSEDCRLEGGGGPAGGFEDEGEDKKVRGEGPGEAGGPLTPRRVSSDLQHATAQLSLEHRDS
To be noted: protein: recombinant; tags: N-terminal GST; dsDNA, one strand shown. An outline of the steps:
as §1

Another experiment has as its target T7, ETV3L (Homo sapiens, UniProt Q6ZN32 1-361).
T7 sequence: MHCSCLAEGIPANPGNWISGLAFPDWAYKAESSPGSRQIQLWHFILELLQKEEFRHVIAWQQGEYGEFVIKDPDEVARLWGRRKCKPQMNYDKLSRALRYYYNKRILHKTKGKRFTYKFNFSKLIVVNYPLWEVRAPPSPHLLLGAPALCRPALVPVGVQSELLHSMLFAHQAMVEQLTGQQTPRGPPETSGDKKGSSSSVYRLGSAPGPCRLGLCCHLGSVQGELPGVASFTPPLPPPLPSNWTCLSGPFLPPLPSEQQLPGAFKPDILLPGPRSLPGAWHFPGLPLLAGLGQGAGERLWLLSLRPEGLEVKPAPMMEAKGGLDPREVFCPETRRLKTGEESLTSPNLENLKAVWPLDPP
As to conditions: protein: recombinant; tags: N-terminal GST; dsDNA, one strand shown. The procedure, abridged:
as §1

The next experiment deals with T8, ETS2 (Homo sapiens, UniProt P15036 1-469).
T8 sequence: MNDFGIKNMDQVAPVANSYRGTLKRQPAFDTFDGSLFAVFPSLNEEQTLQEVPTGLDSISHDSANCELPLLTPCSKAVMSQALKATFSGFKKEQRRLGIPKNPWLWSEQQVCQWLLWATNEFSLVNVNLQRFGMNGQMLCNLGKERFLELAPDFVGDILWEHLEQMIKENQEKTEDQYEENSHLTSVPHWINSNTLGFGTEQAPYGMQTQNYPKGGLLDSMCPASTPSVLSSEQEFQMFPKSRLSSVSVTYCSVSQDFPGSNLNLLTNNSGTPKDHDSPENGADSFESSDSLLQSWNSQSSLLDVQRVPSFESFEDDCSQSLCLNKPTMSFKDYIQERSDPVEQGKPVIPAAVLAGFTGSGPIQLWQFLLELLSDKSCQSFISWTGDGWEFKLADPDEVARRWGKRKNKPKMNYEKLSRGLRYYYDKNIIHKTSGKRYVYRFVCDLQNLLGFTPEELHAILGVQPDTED
As to conditions: protein: recombinant; tags: N-terminal GST; dsDNA, one strand shown. An outline of the steps:
as §1

Another experiment deals with T9, SPDEF (Homo sapiens, UniProt O95238 1-335).
T9 sequence: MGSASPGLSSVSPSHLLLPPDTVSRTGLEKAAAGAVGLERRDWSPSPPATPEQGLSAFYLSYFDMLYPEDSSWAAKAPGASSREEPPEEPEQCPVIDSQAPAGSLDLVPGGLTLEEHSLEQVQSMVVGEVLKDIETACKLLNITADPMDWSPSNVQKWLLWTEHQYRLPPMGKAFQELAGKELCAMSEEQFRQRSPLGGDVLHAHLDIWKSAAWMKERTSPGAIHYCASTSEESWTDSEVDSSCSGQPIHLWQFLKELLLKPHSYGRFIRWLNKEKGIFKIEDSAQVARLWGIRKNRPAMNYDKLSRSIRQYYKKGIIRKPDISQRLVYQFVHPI
As to conditions: protein: recombinant; tags: N-terminal GST; dsDNA, one strand shown. The procedure, abridged: as §1

In the next experiment the target is T10, ETV7 (Homo sapiens, UniProt Q9Y603 1-341).
T10 sequence: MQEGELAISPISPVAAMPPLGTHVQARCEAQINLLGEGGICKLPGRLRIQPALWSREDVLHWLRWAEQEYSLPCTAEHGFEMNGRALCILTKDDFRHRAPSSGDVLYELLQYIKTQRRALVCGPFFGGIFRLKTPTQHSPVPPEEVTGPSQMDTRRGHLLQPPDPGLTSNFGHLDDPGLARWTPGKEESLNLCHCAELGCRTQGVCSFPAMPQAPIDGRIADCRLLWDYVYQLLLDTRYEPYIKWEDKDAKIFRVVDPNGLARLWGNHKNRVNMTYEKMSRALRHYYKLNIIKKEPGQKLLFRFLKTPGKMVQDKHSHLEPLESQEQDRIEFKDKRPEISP
As to conditions: protein: recombinant; tags: N-terminal GST; dsDNA, one strand shown. An outline of the steps: as §1

The target of a further experiment is T11, ELF5 (Homo sapiens, UniProt Q9UKW6-2 1-255).
T11 sequence: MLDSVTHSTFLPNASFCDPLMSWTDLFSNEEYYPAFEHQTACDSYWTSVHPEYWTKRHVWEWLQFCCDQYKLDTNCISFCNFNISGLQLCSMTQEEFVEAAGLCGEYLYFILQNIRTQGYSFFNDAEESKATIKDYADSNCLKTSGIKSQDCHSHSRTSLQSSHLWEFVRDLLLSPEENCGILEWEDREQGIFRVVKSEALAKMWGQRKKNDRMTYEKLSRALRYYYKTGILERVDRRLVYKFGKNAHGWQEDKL
To be noted: protein: recombinant; tags: N-terminal GST; dsDNA, one strand shown. The procedure, abridged:
as §1

Another experiment concerns the target T12, ETV3 (Homo sapiens, UniProt P41162-2 1-143).
T12 sequence: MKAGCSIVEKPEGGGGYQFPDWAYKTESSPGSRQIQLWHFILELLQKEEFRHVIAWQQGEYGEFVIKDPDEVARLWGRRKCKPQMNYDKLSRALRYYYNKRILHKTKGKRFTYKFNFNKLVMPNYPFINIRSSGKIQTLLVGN
To be noted: protein: recombinant; tags: N-terminal GST; dsDNA, one strand shown. An outline of the steps: as §1

For another experiment, the target named is ETV6 (Homo sapiens, UniProt P41212 1-452). As to conditions: protein: recombinant; tags: N-terminal GST; dsDNA, one strand shown. An outline of the steps:
as §1

Chain of HSF1 (Q00613 whole entry): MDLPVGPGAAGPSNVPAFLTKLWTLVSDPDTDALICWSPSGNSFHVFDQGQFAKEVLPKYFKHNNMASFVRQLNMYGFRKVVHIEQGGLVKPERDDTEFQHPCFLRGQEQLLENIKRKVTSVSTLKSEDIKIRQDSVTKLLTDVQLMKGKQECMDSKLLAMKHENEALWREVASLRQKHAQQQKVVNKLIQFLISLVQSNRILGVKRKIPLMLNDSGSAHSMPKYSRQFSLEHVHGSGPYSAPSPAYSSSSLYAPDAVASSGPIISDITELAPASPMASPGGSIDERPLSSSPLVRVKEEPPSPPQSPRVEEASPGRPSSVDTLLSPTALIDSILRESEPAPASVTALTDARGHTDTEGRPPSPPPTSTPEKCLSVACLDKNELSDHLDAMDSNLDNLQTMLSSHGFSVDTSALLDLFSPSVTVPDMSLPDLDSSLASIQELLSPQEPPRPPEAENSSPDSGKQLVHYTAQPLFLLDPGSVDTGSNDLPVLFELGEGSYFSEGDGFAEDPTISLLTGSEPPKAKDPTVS
Chain of ETV1 (P50549 whole entry): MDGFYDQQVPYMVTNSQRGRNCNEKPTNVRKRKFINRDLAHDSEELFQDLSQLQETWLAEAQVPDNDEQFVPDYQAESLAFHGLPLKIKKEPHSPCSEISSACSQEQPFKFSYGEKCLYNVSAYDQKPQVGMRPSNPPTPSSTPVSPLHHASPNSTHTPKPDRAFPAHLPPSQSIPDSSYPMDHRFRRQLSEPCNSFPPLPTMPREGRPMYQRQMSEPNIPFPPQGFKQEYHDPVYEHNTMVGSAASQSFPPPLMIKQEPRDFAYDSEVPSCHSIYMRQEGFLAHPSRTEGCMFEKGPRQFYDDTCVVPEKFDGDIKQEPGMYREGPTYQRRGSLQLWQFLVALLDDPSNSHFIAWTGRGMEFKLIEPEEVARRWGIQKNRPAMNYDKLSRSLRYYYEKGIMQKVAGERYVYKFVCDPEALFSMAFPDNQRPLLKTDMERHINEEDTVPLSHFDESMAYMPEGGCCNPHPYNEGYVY
Chain of ELF4 (Q99607 whole entry): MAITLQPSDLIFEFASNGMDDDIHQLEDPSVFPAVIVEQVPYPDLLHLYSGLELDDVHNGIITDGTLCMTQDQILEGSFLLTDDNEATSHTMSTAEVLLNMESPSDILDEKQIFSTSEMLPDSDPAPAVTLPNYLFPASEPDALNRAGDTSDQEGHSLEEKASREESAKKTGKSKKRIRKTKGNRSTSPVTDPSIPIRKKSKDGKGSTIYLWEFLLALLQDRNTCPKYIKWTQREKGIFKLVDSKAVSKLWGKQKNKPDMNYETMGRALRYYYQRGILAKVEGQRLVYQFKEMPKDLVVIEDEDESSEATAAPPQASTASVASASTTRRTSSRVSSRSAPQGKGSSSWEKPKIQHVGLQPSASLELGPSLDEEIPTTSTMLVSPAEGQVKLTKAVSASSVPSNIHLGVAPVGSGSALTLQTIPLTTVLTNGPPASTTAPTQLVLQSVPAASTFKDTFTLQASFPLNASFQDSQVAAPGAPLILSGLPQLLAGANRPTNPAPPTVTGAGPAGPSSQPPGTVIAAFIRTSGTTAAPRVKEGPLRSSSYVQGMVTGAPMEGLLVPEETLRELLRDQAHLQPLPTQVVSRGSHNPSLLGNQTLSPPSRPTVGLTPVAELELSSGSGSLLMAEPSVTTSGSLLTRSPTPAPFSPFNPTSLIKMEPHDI
Chain of ETV5 (P41161 whole entry): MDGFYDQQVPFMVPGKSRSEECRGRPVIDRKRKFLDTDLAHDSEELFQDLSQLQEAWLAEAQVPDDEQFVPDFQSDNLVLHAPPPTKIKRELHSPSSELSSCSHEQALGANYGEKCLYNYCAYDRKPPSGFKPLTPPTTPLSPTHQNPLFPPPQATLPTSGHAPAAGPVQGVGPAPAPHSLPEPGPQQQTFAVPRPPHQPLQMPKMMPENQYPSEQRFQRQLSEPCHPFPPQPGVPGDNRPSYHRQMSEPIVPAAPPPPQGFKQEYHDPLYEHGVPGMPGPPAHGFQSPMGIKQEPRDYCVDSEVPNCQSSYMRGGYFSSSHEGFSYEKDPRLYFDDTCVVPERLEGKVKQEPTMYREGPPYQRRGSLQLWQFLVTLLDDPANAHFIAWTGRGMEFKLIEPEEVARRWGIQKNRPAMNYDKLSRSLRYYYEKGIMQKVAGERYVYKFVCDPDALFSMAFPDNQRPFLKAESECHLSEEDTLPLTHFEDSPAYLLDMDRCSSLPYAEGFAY
Chain of ETV6 (P41212 whole entry): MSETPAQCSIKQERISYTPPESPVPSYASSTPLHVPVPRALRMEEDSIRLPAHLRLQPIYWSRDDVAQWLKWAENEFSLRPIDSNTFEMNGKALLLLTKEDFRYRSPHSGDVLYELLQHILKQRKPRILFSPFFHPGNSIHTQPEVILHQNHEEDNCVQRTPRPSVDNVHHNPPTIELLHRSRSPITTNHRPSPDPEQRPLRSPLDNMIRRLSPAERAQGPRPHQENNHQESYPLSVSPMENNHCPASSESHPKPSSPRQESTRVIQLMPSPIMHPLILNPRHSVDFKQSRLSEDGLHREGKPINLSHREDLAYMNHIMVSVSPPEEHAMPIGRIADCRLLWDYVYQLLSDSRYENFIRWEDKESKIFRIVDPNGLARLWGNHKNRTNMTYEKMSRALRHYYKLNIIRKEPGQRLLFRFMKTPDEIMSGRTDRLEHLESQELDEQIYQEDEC
Chain of CRX (O43186 whole entry): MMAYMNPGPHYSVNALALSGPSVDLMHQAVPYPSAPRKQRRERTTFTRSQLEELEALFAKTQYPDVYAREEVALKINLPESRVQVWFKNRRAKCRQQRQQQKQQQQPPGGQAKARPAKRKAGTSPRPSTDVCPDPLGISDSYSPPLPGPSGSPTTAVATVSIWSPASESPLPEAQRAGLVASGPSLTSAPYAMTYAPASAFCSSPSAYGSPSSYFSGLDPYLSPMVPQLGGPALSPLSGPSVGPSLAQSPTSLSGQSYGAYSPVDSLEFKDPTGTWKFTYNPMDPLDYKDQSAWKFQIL

In the case of ATGGCA, the binding signal is 1.44 fold enrichment (6-mer frequency, TF over GST control) in the experiment with FEV; 1.28 fold enrichment (6-mer frequency, TF over GST control) with ETV5; 1.1 fold enrichment (6-mer frequency, TF over GST control) in the experiment with HSF1; 1.21 fold enrichment (6-mer frequency, TF over GST control) with SPIC; 1.2 fold enrichment (6-mer frequency, TF over GST control) with ELF4; 1.15 fold enrichment (6-mer frequency, TF over GST control) with ELK4. Besides, the binding signal with ETV2 was 1.31 fold enrichment (6-mer frequency, TF over GST control); with ELF3, 1.28 fold enrichment (6-mer frequency, TF over GST control); with CRX it was 1.11 fold enrichment (6-mer frequency, TF over GST control); in the experiment with ETV1, 1.27 fold enrichment (6-mer frequency, TF over GST control); with ERF it was 1.23 fold enrichment (6-mer frequency, TF over GST control); with ETV3L it was 1.2 fold enrichment (6-mer frequency, TF over GST control). The binding signal was 1.15 fold enrichment (6-mer frequency, TF over GST control) in the experiment with ETS2; 1.1 fold enrichment (6-mer frequency, TF over GST control) in the experiment with SPDEF; 1.24 fold enrichment (6-mer frequency, TF over GST control) with ETV7; 1.26 fold enrichment (6-mer frequency, TF over GST control) with ELF5; 1.3 fold enrichment (6-mer frequency, TF over GST control) in the experiment with ETV3; 1.28 fold enrichment (6-mer frequency, TF over GST control) with ETV6.
